Counter-ions that a name gives are not always drawn.
Experiments:
Conditions in all cases: treatment time: 24 h
[1] = system: A549-ACTB-RAB5A; experiment: lowest phenotypically active concentration; higher = less potent
Procedure, shortened: (§1)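 Fifteen gene-edited A549, HepG2 and WPMY1 reporter lines (BFP segmentation plus GFP and RFP/FusionRed markers) were treated at 0.3, 1, 3 or 9 µM for 24 h, four wells each, then imaged live. Live-cell features per well were normalised to DMSO control wells. Deviation required ≥3 of 4 wells beyond the 95th percentile of DMSO Euclidean distances, and reproducibility required median replicate Pearson correlation above the 95th percentile of non-replicates. Phenotypic activity needed both criteria.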

[2] = system: A549-CANX-COX4; experiment: as above
Procedure, shortened: as §1

[3] = system: A549-GM130-SQSTM1; experiment: as above
Procedure, shortened: as §1

[4] = system: A549-TUBA1B-RELA; experiment: as above
Procedure, shortened: as §1

[5] = system: HepG2-TUBA1B-RELA; experiment: as above
Procedure, shortened: as §1

[6] = system: A549-ACTB-RAB5A; experiment: phenotypically active (imaging signature differs from DMSO and reproducible) at any of 0.3-9 uM (binary (1 = active, 0 = inactive)); higher = active
Procedure, shortened: as §1

[7] = system: A549-CANX-COX4; experiment: as above
Procedure, shortened: as §1

[8] = system: A549-GM130-SQSTM1; experiment: as above
Procedure, shortened: as §1

[9] = system: A549-TP53BP1-CLTA; experiment: as above
Procedure, shortened: as §1

[10] = system: A549-TUBA1B-RELA; experiment: as above
Procedure, shortened: as §1

[11] = system: HepG2-ACTB-RAB5A; experiment: as above
Procedure, shortened: as §1

[12] = system: HepG2-CANX-COX4; experiment: as above
Procedure, shortened: as §1

[13] = system: HepG2-GM130-SQSTM1; experiment: as above
Procedure, shortened: as §1

[14] = system: HepG2-TP53BP1-CLTA; experiment: as above
Procedure, shortened: as §1

[15] = system: HepG2-TUBA1B-RELA; experiment: as above
Procedure, shortened: as §1

[16] = system: WPMY1-ACTB-RAB5A; experiment: as above
Procedure, shortened: as §1

[17] = system: WPMY1-CANX-COX4; experiment: as above
Procedure, shortened: as §1

[18] = system: WPMY1-GM130-SQSTM1; experiment: as above
Procedure, shortened: as §1

[19] = system: WPMY1-TP53BP1-CLTA; experiment: as above
Procedure, shortened: as §1

[20] = system: WPMY1-TUBA1B-RELA; experiment: as above
Procedure, shortened: as §1

| SMILES | lowest phenotypically active concentration [1] [µM] | lowest phenotypically active concentration [2] [µM] | lowest phenotypically active concentration [3] [µM] | lowest phenotypically active concentration [4] [µM] | lowest phenotypically active concentration [5] [µM] | phenotypically active [6] | phenotypically active [7] | phenotypically active [8] | phenotypically active [9] | phenotypically active [10] | phenotypically active [11] | phenotypically active [12] | phenotypically active [13] | phenotypically active [14] | phenotypically active [15] | phenotypically active [16] | phenotypically active [17] | phenotypically active [18] | phenotypically active [19] | phenotypically active [20] |
| --- | --- | --- | --- | --- | --- | --- | --- | --- | --- | --- | --- | --- | --- | --- | --- | --- | --- | --- | --- | --- |
| CC(=O)Nc1ccc(C(=O)Nc2ccccc2N)cc1 | 1 | 1 | 1 | 1 | 3 | 1 (active) | 1 (active) | 1 (active) | 1 (active) | 1 (active) | 1 (active) | 1 (active) | 1 (active) | 1 (active) | 1 (active) | 1 (active) | 1 (active) | 1 (active) | 1 (active) | 1 (active) |
| CCOC(=O)Nc1cc(-c2ccc(C)c(NS(C)(=O)=O)c2)nn2c(C)nnc12 [Bromosporine] | ≤ 0.3 | 1 | 1 | 1 | 1 | 1 (active) | 1 (active) | 1 (active) | 1 (active) | 1 (active) | 1 (active) | 1 (active) | 1 (active) | 1 (active) | 1 (active) | 1 (active) | 1 (active) | 1 (active) | 1 (active) | 1 (active) |
| CO[C@@H]1[C@H](N(C)C(=O)c2ccccc2)C[C@H]2O[C@]1(C)n1c3ccccc3c3c4c(c5c6ccccc6n2c5c31)C(=O)NC4 | ≤ 0.3 | ≤ 0.3 | ≤ 0.3 | ≤ 0.3 | ≤ 0.3 | 1 (active) | 1 (active) | 1 (active) | 1 (active) | 1 (active) | 1 (active) | 1 (active) | 1 (active) | 1 (active) | 1 (active) | 1 (active) | 1 (active) | 1 (active) | 1 (active) | 1 (active) |
| COc1cc(N2CCN(C)CC2)ccc1Nc1nccc(-c2cn(C)c3cnccc23)n1 | 1 | 9 | 3 | 1 | 1 | 1 (active) | 1 (active) | 1 (active) | 1 (active) | 1 (active) | 1 (active) | 1 (active) | 1 (active) | 1 (active) | 1 (active) | 1 (active) | 1 (active) | 1 (active) | 1 (active) | 1 (active) |
| Nc1ccc(-c2ccc3ncc4ccc(=O)n(-c5cccc(C(F)(F)F)c5)c4c3c2)cn1 [Torin 2] | ≤ 0.3 | ≤ 0.3 | ≤ 0.3 | ≤ 0.3 | ≤ 0.3 | 1 (active) | 1 (active) | 1 (active) | 1 (active) | 1 (active) | 1 (active) | 1 (active) | 1 (active) | 1 (active) | 1 (active) | 1 (active) | 1 (active) | 1 (active) | 1 (active) | 1 (active) |
| CN(C)CC(=O)N1CCC[C@@H](n2nc(-c3ccc(Oc4ccccc4)cc3)c3c(N)ncnc32)C1 | 1 | 9 | 1 | 1 | 1 | 1 (active) | 1 (active) | 1 (active) | 1 (active) | 1 (active) | 1 (active) | 1 (active) | 1 (active) | 1 (active) | 1 (active) | 1 (active) | 1 (active) | 1 (active) | 1 (active) | 1 (active) |
| Cc1cc(C)cc(C(=O)NOCCCCCC(=O)NO)c1 | ≤ 0.3 | ≤ 0.3 | ≤ 0.3 | ≤ 0.3 | ≤ 0.3 | 1 (active) | 1 (active) | 1 (active) | 1 (active) | 1 (active) | 1 (active) | 1 (active) | 1 (active) | 1 (active) | 1 (active) | 1 (active) | 1 (active) | 1 (active) | 1 (active) | 1 (active) |
| COc1cc(C)c(Sc2cnc(NC(=O)c3ccc(CNC(C)C(C)(C)C)cc3)s2)cc1C(=O)N1CCN(C(C)=O)CC1 (stereo not given) | 1 | 9 | 3 | 1 | 3 | 1 (active) | 1 (active) | 1 (active) | 1 (active) | 1 (active) | 1 (active) | 1 (active) | 1 (active) | 1 (active) | 1 (active) | 1 (active) | 1 (active) | 1 (active) | 1 (active) | 1 (active) |
| Nc1nccc2c1ncn2[C@@H]1C=C(CO)[C@@H](O)[C@H]1O [3-Deazaneplanocin A hydrochloride] | ≤ 0.3 | 1 | 3 | 3 | 1 | 1 (active) | 1 (active) | 1 (active) | 1 (active) | 1 (active) | 1 (active) | 1 (active) | 1 (active) | 1 (active) | 1 (active) | 1 (active) | 1 (active) | 1 (active) | 1 (active) | 1 (active) |
| O=C(Cc1ccc(-c2ccc(OCCN3CCOCC3)cc2)cn1)NCc1ccccc1 | ≤ 0.3 | ≤ 0.3 | ≤ 0.3 | ≤ 0.3 | ≤ 0.3 | 1 (active) | 1 (active) | 1 (active) | 1 (active) | 1 (active) | 1 (active) | 1 (active) | 1 (active) | 1 (active) | 1 (active) | 1 (active) | 1 (active) | 1 (active) | 1 (active) | 1 (active) |
| CCC1=C[C@@H]2CN(C1)Cc1c([nH]c3ccccc13)[C@@](C(=O)OC)(c1cc3c(cc1OC)N(C)[C@H]1[C@@](O)(C(=O)OC)[C@H](OC(C)=O)[C@]4(CC)C=CCN5CC[C@]31[C@@H]54)C2 [vinorelbine] | ≤ 0.3 | ≤ 0.3 | ≤ 0.3 | ≤ 0.3 | ≤ 0.3 | 1 (active) | 1 (active) | 1 (active) | 1 (active) | 1 (active) | 1 (active) | 1 (active) | 1 (active) | 1 (active) | 1 (active) | 1 (active) | 1 (active) | 1 (active) | 1 (active) | 1 (active) |
| COc1ccccc1-c1c[nH]c2ncc(-c3cncc(C(=O)N(C)C)c3)cc12 | ≤ 0.3 | 1 | ≤ 0.3 | ≤ 0.3 | ≤ 0.3 | 1 (active) | 1 (active) | 1 (active) | 1 (active) | 1 (active) | 1 (active) | 1 (active) | 1 (active) | 1 (active) | 1 (active) | 1 (active) | 1 (active) | 1 (active) | 1 (active) | 1 (active) |
| CNC1CCC2(C)C(=CCC3C2CCC24CN(C)C(C)C2CCC34)C1 (stereo not given) [Isoconessimine] | ≤ 0.3 | 9 | ≤ 0.3 | ≤ 0.3 | 1 | 1 (active) | 1 (active) | 1 (active) | 1 (active) | 1 (active) | 1 (active) | 1 (active) | 1 (active) | 1 (active) | 1 (active) | 1 (active) | 1 (active) | 1 (active) | 1 (active) | 1 (active) |
| C[C@@H]1COCCN1c1cc(C2(S(C)(=O)=O)CC2)nc(-c2cccc3[nH]ccc23)n1 | ≤ 0.3 | 1 | ≤ 0.3 | 1 | 1 | 1 (active) | 1 (active) | 1 (active) | 1 (active) | 1 (active) | 1 (active) | 1 (active) | 1 (active) | 1 (active) | 1 (active) | 1 (active) | 1 (active) | 1 (active) | 1 (active) | 1 (active) |
| CC[C@@H](N)CNc1ccnc(-c2cc(-c3cnn(C)c3)ccc2O)n1 | 1 | 3 | 1 | 1 | 1 | 1 (active) | 1 (active) | 1 (active) | 1 (active) | 1 (active) | 1 (active) | 1 (active) | 1 (active) | 1 (active) | 1 (active) | 1 (active) | 1 (active) | 1 (active) | 1 (active) | 1 (active) |
| CN(C)C1CCN(C(=O)c2ccc(NC(=O)Nc3ccc(-c4nc(N5CCOCC5)nc(N5CCOCC5)n4)cc3)cc2)CC1 | ≤ 0.3 | ≤ 0.3 | ≤ 0.3 | ≤ 0.3 | ≤ 0.3 | 1 (active) | 1 (active) | 1 (active) | 1 (active) | 1 (active) | 1 (active) | 1 (active) | 1 (active) | 1 (active) | 1 (active) | 1 (active) | 1 (active) | 1 (active) | 1 (active) | 1 (active) |
| COc1ccc(S(=O)(=O)N(CCO)c2ccccc2CN(C)C/C=C/c2ccc(Cl)cc2)cc1 | 3 | 9 | 3 | 3 | 9 | 1 (active) | 1 (active) | 1 (active) | 1 (active) | 1 (active) | 1 (active) | 1 (active) | 1 (active) | 1 (active) | 1 (active) | 1 (active) | 1 (active) | 1 (active) | 1 (active) | 1 (active) |
| COc1ccc(S(=O)(=O)Nc2cccnc2Nc2ccc(O)cc2)cc1 | 1 | 1 | 1 | 3 | 1 | 1 (active) | 1 (active) | 1 (active) | 1 (active) | 1 (active) | 1 (active) | 1 (active) | 1 (active) | 1 (active) | 1 (active) | 1 (active) | 1 (active) | 1 (active) | 1 (active) | 1 (active) |
| COc1c(C)cnc(Cn2cnc3c(Cl)nc(N)nc32)c1C | ≤ 0.3 | ≤ 0.3 | ≤ 0.3 | ≤ 0.3 | ≤ 0.3 | 1 (active) | 1 (active) | 1 (active) | 1 (active) | 1 (active) | 1 (active) | 1 (active) | 1 (active) | 1 (active) | 1 (active) | 1 (active) | 1 (active) | 1 (active) | 1 (active) | 1 (active) |
| C=CC(=O)N1CCC[C@@H](n2nc(-c3cccc(C(=O)Nc4ccc(C(C)C)c(C)c4)c3)c3c(N)ncnc32)C1 | 3 | 3 | 3 | 1 | 1 | 1 (active) | 1 (active) | 1 (active) | 1 (active) | 1 (active) | 1 (active) | 1 (active) | 1 (active) | 1 (active) | 1 (active) | 1 (active) | 1 (active) | 1 (active) | 1 (active) | 1 (active) |
| CC(=O)O[C@@]12CO[C@@H]1C[C@H](O)[C@@]1(C)C(=O)[C@H](O)C3=C(C)[C@@H](OC(=O)[C@H](O)[C@@H](NC(=O)OC(C)(C)C)c4ccccc4)C[C@](O)([C@@H](OC(=O)c4ccccc4)[C@H]21)C3(C)C [Docetaxel] | ≤ 0.3 | ≤ 0.3 | ≤ 0.3 | ≤ 0.3 | ≤ 0.3 | 1 (active) | 1 (active) | 1 (active) | 1 (active) | 1 (active) | 1 (active) | 1 (active) | 1 (active) | 1 (active) | 1 (active) | 1 (active) | 1 (active) | 1 (active) | 1 (active) | 1 (active) |

— the supplement of paper PMC7411054
